Among all 70,000 compounds or so, about 120 (0.17%) were called active. The sample as a whole holds a higher share of actives than the screen did. A number with no mark means an inactive call. Cut-off read from the data, not from the text of the source: active = inhibition above about 34%; inconclusive = no clear call, values can overlap the other calls; inactive = below about 11%.

In this test the target is Isocitrate dehydrogenase [NADP] cytoplasmic (Homo sapiens) (UniProt O75874). Description: PubChem AID 624101.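 Note: 0% = DMSO and 100% = no enzyme.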 As to conditions: IDH1 R132H reductase, diaphorase/resazurin fluorescence, 60 min; at 10 µM; active compounds read high.
Sequence of Isocitrate dehydrogenase [NADP] cytoplasmic (Homo sapiens) (O75874 whole entry R132H): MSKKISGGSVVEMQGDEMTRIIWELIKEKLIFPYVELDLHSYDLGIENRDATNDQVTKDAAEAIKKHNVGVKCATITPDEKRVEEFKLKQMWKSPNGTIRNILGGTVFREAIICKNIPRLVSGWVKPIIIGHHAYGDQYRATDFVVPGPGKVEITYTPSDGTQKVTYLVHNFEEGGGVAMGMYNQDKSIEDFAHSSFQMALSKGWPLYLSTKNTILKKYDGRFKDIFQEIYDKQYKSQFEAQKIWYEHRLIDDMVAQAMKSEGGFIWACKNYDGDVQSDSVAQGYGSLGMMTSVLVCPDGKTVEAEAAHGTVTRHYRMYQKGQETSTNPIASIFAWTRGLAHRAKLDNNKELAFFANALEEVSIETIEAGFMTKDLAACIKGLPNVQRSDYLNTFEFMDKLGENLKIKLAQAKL
Usually inhibition stands for the drop in the measured response relative to a control, in per cent. With `O=C(Nc1ccc(C(F)(F)F)cc1)N[C@@H]1CC[C@H](CCNC(=O)c2ccccc2F)O[C@H]1CO`, the inhibition was 0.069%.
Turning to `COc1ccccc1CNC(=O)C[C@H]1C[C@@H]2c3cc(NC(=O)c4ccc5c(c4)OCO5)ccc3O[C@@H]2[C@H](CO)O1`, the inhibition was -0.69%.
For `CO[C@@H]1CN(C)C(=O)c2cc(NS(=O)(=O)c3ccccc3C)ccc2OC[C@@H](C)N(S(C)(=O)=O)C[C@@H]1C` the value was -0.22%; for `C[C@H]1CN([C@@H](C)CO)C(=O)c2cc(-c3ccccc3F)cnc2O[C@H]1CN(C)C(=O)C1CCOCC1`, 0.288%.
With `O=C(Nc1cccc(Cl)c1)N[C@H]1CC[C@H](CCNC(=O)C2CCOCC2)O[C@H]1CO`, the inhibition was 0.082%.
For `COc1ccccc1S(=O)(=O)N[C@@H]1C=C[C@H](CC(=O)N2CCN(C)CC2)O[C@@H]1CO` the value was 0.0315%.
The same measure for `C[C@@H]1CN([C@@H](C)CO)S(=O)(=O)c2ccc(C#CCC3CCCC3)cc2O[C@H]1CN(C)Cc1ccc(C(=O)O)cc1`: 0.74%.
With `C/C=C/c1cnc2c(c1)C(=O)N([C@H](C)CO)C[C@H](C)[C@H](CN(C)C(=O)c1cccc(F)c1)O2`, the inhibition was 0.473%.
In the case of `CCCc1cn(CC[C@@H]2CC[C@H](NS(=O)(=O)c3ccccc3Cl)[C@H](CO)O2)nn1`, the inhibition was -0.0115%.
With `CO[C@H]1CN(C)C(=O)c2ccc(NC(=O)c3nc4ccccc4s3)cc2OC[C@@H](C)N(Cc2cncnc2)C[C@H]1C`, the inhibition is -1.03%.
For `CO[C@H]1CN(C)C(=O)c2ccc(NS(=O)(=O)c3cn(C)cn3)cc2OC[C@H](C)N(C)C[C@H]1C`, the inhibition is -0.0025%.
In the case of `COCCNC(=O)C[C@H]1C[C@H]2c3cc(NS(C)(=O)=O)ccc3O[C@H]2[C@H](CO)O1`, the inhibition was -0.133%.
Turning to `O=C(C[C@H]1C=C[C@H](NC(=O)CC2CC2)[C@H](CO)O1)NCc1ccc(Cl)cc1`, the inhibition is -0.172%.
On to `O=C(C[C@H]1C[C@@H]2c3cc(NC(=O)c4cccnc4)ccc3O[C@@H]2[C@H](CO)O1)NCc1ccccn1`, for which the inhibition was -0.419%.
The same measure for `O=C(NCC[C@H]1CC[C@@H](NC(=O)c2cnccn2)[C@H](CO)O1)Nc1ccc(Cl)cc1`: -0.362%; for `O=C(C[C@@H]1CC[C@@H](NC(=O)C2CCOCC2)[C@H](CO)O1)Nc1ccc(-c2ccccc2)cc1`: 0.222%; for `CO[C@@H]1CN(C)C(=O)c2ccc(NC(=O)C3CCCC3)cc2OC[C@H](C)NC[C@@H]1C`: -0.326%.
The same measure for `CCCc1cn(CC[C@@H]2CC[C@@H](NS(=O)(=O)c3ccccc3Cl)[C@@H](CO)O2)nn1`: -0.18%.
For `CN(C)CCCNC(=O)C[C@@H]1C=C[C@H](NC(=O)c2ccccc2F)[C@H](CO)O1`, the inhibition was 0.626%.
As to `CO[C@@H]1CN(C)C(=O)c2ccc(NC(C)=O)cc2OC[C@@H](C)N(Cc2ccc(-c3ccccn3)cc2)C[C@H]1C`, the inhibition is -0.357%.
As to `CO[C@@H]1CN(C)C(=O)c2ccc(NS(=O)(=O)c3ccc(Cl)cc3)cc2OC[C@H](C)N(C(=O)NC(C)C)C[C@H]1C`, the inhibition is 0.21%.
`COCC(=O)Nc1ccc2c(c1)OC[C@H](C)N(C(=O)c1cnccn1)C[C@@H](C)[C@H](OC)CN(C)C2=O`: the inhibition was 0.439%.
For `C/C=C/c1ccc2c(c1)O[C@H](CN(C)C(=O)Cc1cccnc1)[C@@H](C)CN([C@H](C)CO)S2(=O)=O`, the inhibition is 9.7%.
For `COc1ccc(-c2cnc3c(c2)C(=O)N([C@@H](C)CO)C[C@@H](C)[C@H](CN(C)C(=O)C2CCCCC2)O3)cc1`, the inhibition was -0.366%.
Regarding `CCCC(=O)Nc1ccc2c(c1)OC[C@H](C)N(S(=O)(=O)c1cn(C)cn1)C[C@@H](C)[C@H](OC)CN(C)C2=O`, the inhibition was -0.504%.
Take `CCCNC(=O)N1C[C@H](C)[C@H](OC)CN(C)C(=O)c2cc(NC(=O)CC)ccc2OC[C@H]1C`: the inhibition was -0.059%.
As for `COCC(=O)Nc1ccc2c(c1)OC[C@@H](C)N(C(=O)c1ccncc1)C[C@@H](C)[C@@H](OC)CN(C)C2=O`, the inhibition is -0.0035%.
As for `CCCC(=O)Nc1ccc2c(c1)C(=O)N(C)C[C@H](OC)[C@@H](C)CN(C(C)=O)[C@H](C)CO2`, the inhibition is 0.373%.
For `CS(=O)(=O)Nc1ccc2c(c1)[C@H]1C[C@H](CC(=O)NCc3ccc(Cl)cc3)O[C@@H](CO)[C@H]1O2` the value was -0.335%; for `CN1CCN(C(=O)C[C@H]2C[C@H]3c4cc(NC(=O)Nc5ccccc5F)ccc4O[C@H]3[C@H](CO)O2)CC1`, -0.523%; for `COc1ccc(-c2cn(CC[C@H]3CC[C@@H](N)[C@H](CO)O3)nn2)cc1`, 0.0195%.
Turning to `O=C(NCC[C@@H]1CC[C@@H](NS(=O)(=O)c2cccc(F)c2)[C@H](CO)O1)C1CC1`, the inhibition is 0.164%.
In the case of `C[C@@H]1CN([C@H](C)CO)C(=O)c2cc(-c3ccc(C(=O)N(C)C)cc3)cnc2O[C@H]1CN(C)C(=O)C1CC1`, the inhibition was -0.906%.
With `CN1CCN(C(=O)C[C@@H]2C[C@H]3c4cc(NC(=O)NC5CCCC5)ccc4O[C@H]3[C@H](CO)O2)CC1`, the inhibition was -0.193%.
On to `O=C(NCC[C@H]1CC[C@@H](NC(=O)C2CCCC2)[C@@H](CO)O1)c1cc(Cl)cc(Cl)c1`, for which the inhibition was -0.187%.
Take `C[C@@H]1CN([C@H](C)CO)S(=O)(=O)c2ccc(C3=CCCC3)cc2O[C@H]1CN(C)C(=O)c1ccccc1`: the inhibition was 1.4%.
Take `COc1ccccc1-c1cn(CC[C@H]2CC[C@H](NC(=O)Cc3ccccn3)[C@H](CO)O2)nn1`: the inhibition is 0.087%.
As to `CCC(=O)Nc1ccc2c(c1)C(=O)N(C)C[C@H](OC)[C@H](C)CN(C(=O)c1ccccc1F)[C@@H](C)CO2`, the inhibition was -0.083%.
In the case of `C[C@H](CO)N1C[C@H](C)[C@H](CN(C)C(=O)C2CCOCC2)Oc2ncc(-c3ccccc3)cc2C1=O`, the inhibition is 0.163%.
The same measure for `COCC(=O)Nc1ccc2c(c1)[C@H]1C[C@H](CC(=O)OC)O[C@@H](CO)[C@H]1O2`: -0.0115%; for `Cc1ccc(S(=O)(=O)N[C@H]2C=C[C@@H](CC(=O)NCCc3ccncc3)O[C@@H]2CO)cc1`: -0.308%; for `CO[C@@H](CN(C)C(=O)c1cnccn1)[C@@H](C)CN([C@@H](C)CO)S(=O)(=O)c1ccc(Cl)cc1`: 0.106%.
Regarding `O=C(O)C[C@@H]1C[C@@H]2c3cc(NC(=O)NC4CCCC4)ccc3O[C@@H]2[C@H](CO)O1`, the inhibition is -0.0525%.
In the case of `CO[C@@H]1CN(C)C(=O)c2cc(NC(=O)C3CC3)ccc2OC[C@@H](C)N(Cc2ccc(F)cc2)C[C@@H]1C`, the inhibition was -0.084%.
In the case of `O=C(C[C@H]1C=C[C@@H](NC(=O)NC2CCCCC2)[C@@H](CO)O1)NCc1ccc(Cl)cc1`, the inhibition was 0.05%.
The same measure for `O=C(C[C@@H]1C[C@H]2c3cc(NC(=O)C4CCOCC4)ccc3O[C@H]2[C@@H](CO)O1)NCCN1CCCCC1`: -0.003%; for `O=C(C[C@@H]1C[C@H]2c3cc(NC(=O)Nc4ccccc4F)ccc3O[C@H]2[C@@H](CO)O1)NC1CCCCC1`: -0.261%.
Turning to `O=C(N[C@@H]1CC[C@@H](CCNS(=O)(=O)c2ccccc2Cl)O[C@@H]1CO)c1ccccc1`, the inhibition was -0.485%.
For `O=C(Nc1ccc2c(c1)OCO2)N[C@@H]1CC[C@H](CC(=O)N2CCN(c3ccccc3)CC2)O[C@@H]1CO`, the inhibition was -0.0065%.
For `O=C(C[C@@H]1C=C[C@@H](NC(=O)c2ccccc2)[C@H](CO)O1)NCCc1ccncc1` the value was 0.0765%; for `O=C(C[C@@H]1C[C@@H]2c3cc(NC(=O)C4CCOCC4)ccc3O[C@@H]2[C@H](CO)O1)NCc1ccncc1`, -0.106%.
The same measure for `O=C(NCc1cccnc1)c1cnn2c(C(F)F)cc(-c3ccccc3)nc12`: -0.254%; for `O=C(N[C@H]1CC[C@H](CCNS(=O)(=O)c2ccc(F)cc2)O[C@H]1CO)C1CCC1`: -0.096%; for `CN1CCN(C(=O)C[C@H]2C[C@@H]3c4cc(NC(=O)NC5CCCC5)ccc4O[C@@H]3[C@@H](CO)O2)CC1`: 0.0955%.
The same measure for `C[C@@H]1CN([C@H](C)CO)C(=O)c2cc(C#CC3CC3)cnc2O[C@@H]1CN(C)Cc1cccc(C(=O)O)c1`: -0.167%; for `Cc1ccc(-c2cc(C(F)(F)F)n3nc(C(=O)NCCN4CCOCC4)c(Cl)c3n2)cc1`: -0.63%.
As for `CC(=O)N(C)C[C@H]1Oc2cc(-c3ccc(C)cc3)ccc2S(=O)(=O)N([C@@H](C)CO)C[C@@H]1C`, the inhibition was 5.52%.
For `COCCNC(=O)C[C@H]1C=C[C@@H](NS(=O)(=O)c2ccc(C)cc2)[C@@H](CO)O1` the value was -0.16%; for `CO[C@@H]1CN(C)C(=O)c2cc(NC(=O)c3ccc(F)cc3)ccc2OC[C@H](C)N(C(=O)CN(C)C)C[C@H]1C`, -0.235%; for `CO[C@@H]1CN(C)C(=O)c2ccc(NC(=O)C3CC3)cc2OC[C@H](C)N(C(=O)c2ccccc2)C[C@@H]1C`, 0.146%.
In the case of `Cc1noc(C)c1NC(=O)N(C)C[C@H]1Oc2ccc(NS(=O)(=O)c3ccc(Cl)cc3)cc2CC(=O)N([C@H](C)CO)C[C@@H]1C`, the inhibition was 0.108%.
For the compound `O=C(C[C@H]1CC[C@@H](NC(=O)c2ccccc2)[C@@H](CO)O1)NCc1ccncn1`, the inhibition is -0.091%.
As to `CO[C@@H]1CN(C)C(=O)c2ccc(NS(=O)(=O)c3cccc(C)c3)cc2OC[C@@H](C)NC[C@H]1C`, the inhibition was -0.0525%.
The same measure for `CCCN(C)C[C@@H]1Oc2cc(C#CCc3ccccc3)ccc2S(=O)(=O)N([C@H](C)CO)C[C@@H]1C`: 35.5% (active).
For the compound `COCC(=O)Nc1ccc2c(c1)OC[C@@H](C)N(C(=O)c1cnccn1)C[C@H](C)[C@@H](OC)CN(C)C2=O`, the inhibition is 0.0305%.

(Values after PubChem BioAssay AID624101 (Broad Institute, 2012).)
